A short description of test [1]: NCI Yeast Anticancer Drug Screen. Data for the rad50 strain (AID 155).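 Further: 0% = growth of vehicle-only cultures of the same strain.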 Conditions: S. cerevisiae rad50 strain growth inhibition; at 50.0 µM; hits give high values. The essentials:
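Inhibition values express reduced yeast growth in compound-treated cultures relative to vehicle-treated controls.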

Test [2] in a line: NCI Yeast Anticancer Drug Screen. Data for the mec2-1 strain (AID 157). The following applies: S. cerevisiae mec2-1 strain, at 50.0 µM, hits give high values. The essentials: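 Vehicle-treated cultures served as reference for growth inhibition of compound-exposed mec2-1 yeast.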
Test [3] can be described thus: NCI Yeast Anticancer Drug Screen. Data for the sgs1 mgt1 strain (AID 161).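 Further: 0% = growth of cultures given vehicle only.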 Conditions: S. cerevisiae sgs1 mgt1 strain, at 50.0 µM, hits give high values. The essentials:
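Test agents were incubated with a DNA-repair-mutant yeast strain. Growth was then read and compared against vehicle-treated controls.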

The nature of test [4]: NCI Yeast Anticancer Drug Screen. Data for the cln2 rad14 strain (AID 165).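 Further: 0% = growth equal to vehicle treated cultures.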 The following applies: S. cerevisiae cln2 rad14 strain, at 50.0 µM, hits give high values. The method, boiled down:
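Each compound was tested on cln2 rad14 yeast. Inhibition of growth was calculated against vehicle-exposed controls.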

Test [5] is described as follows: NCI Yeast Anticancer Drug Screen. Data for the bub3 strain (AID 167). The following applies: S. cerevisiae bub3 mutant strain, at 50.0 µM, hits give high values. The method, boiled down: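 Steps: expose the mutant yeast strain to compound; grow alongside vehicle-treated cultures; measure growth; express inhibition against the vehicle cultures.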
The nature of test [6]: NCI Yeast Anticancer Drug Screen. Data for the mlh1 rad18 strain (AID 175). Conditions: S. cerevisiae mlh1 rad18 strain growth inhibition; at 50.0 µM; hits give high values. The essentials: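 Vehicle-treated cultures served as the reference for growth inhibition in a yeast strain carrying DNA damage repair alterations exposed to each compound.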

The panel holds about 79,000 compounds, 15% with a hit somewhere; the sample as a whole holds those more often. Unmarked numbers belong to inactive results. Active and inactive are the calls of the source. No stated cut-off is given here; in the data, active means growth inhibition above about 70%; inactive means the rest.

As to `Cc1ccc(C(N)=Nc2ccccc2)cc1`, the growth inhibition in test [1] is 0.65%; in test [2], 0%; in test [3], -0.3%; in test [4] it was -2.85%; in test [5], 3.3%; in test [6], 23.4%.
On to `Oc1ccccc1C=NCCCN=Cc1ccccc1O`, for which the growth inhibition is 12.4% in test [1]; 0.25% in test [2]; 36.5% in test [3]; 15.5% in test [4]; 48.8% in test [5]; 21.5% in test [6].
Take `CCCCC(O)C(C)(C)C` (stereo not given): the growth inhibition in test [1] is 1.5%; in test [2] it was -8.65%; in test [3], 3.55%; in test [4], 6.55%; in test [5], 9.65%; in test [6], 7.2%.
Turning to `CC(C)c1ccc(/C=C2\CCC/C(=C\c3ccc(C(C)C)cc3)C2=O)cc1`, the growth inhibition was -6.7% in test [1]; -17.1% in test [2]; 9.5% in test [3]; -12.2% in test [4]; -20.4% in test [5]; -3.5% in test [6].
Take `COC(=O)C(=O)C(C(=O)C=C(C)C)C(=O)C(=O)Nc1cc(C(F)(F)F)ccc1Cl` (stereo not given): the growth inhibition is -3% in test [1]; -1.4% in test [2]; 6% in test [3]; -57.1% in test [4]; 1.15% in test [5]; -10.8% in test [6].
On to `COc1ccc(C/C=N/Nc2ccc([N+](=O)[O-])cc2[N+](=O)[O-])cc1OC`, for which the growth inhibition in test [1] is 1.7%; in test [2], -8.05%; in test [3], -2.3%; in test [4] it was 3.45%; in test [5], -6.3%; in test [6] it was -0.55%.
Consider `Cc1noc(N)c1Sc1ccc(Br)cc1`, for which the growth inhibition was 98.7% (active) in test [1]; 98.8% (active) in test [2]; 99% (active) in test [3]; 98.5% (active) in test [4]; 98.8% (active) in test [5]; 99.1% (active) in test [6].
Consider `CC1OC(CC(=O)O)CC2=C1C(=O)c1c(O)cccc1C2=O` (stereo not given), for which the growth inhibition is -6.3% in test [1]; -8.3% in test [2]; 17.2% in test [3]; 0.6% in test [4]; -14.2% in test [5]; 10.2% in test [6].
As for `CCOC(=O)c1c(C)c2c(n1Cc1ccccc1)CCCC2=O`, the growth inhibition in test [1] is 15.5%; in test [2], 11.4%; in test [3], 38.5%; in test [4], 12.7%; in test [5] it was 23.9%; in test [6], 19.4%.
With `CO[Si](C)(OC)c1ccccc1`, the growth inhibition in test [1] is -0.6%; in test [2], -23.8%; in test [3], -32.1%; in test [4], 13.2%; in test [5] it was -25.8%; in test [6], 2.75%.
For `O=S(=O)(O)c1ccccc1P(c1ccccc1)c1ccccc1`, the growth inhibition was 17.1% in test [1]; 17.7% in test [2]; 8.15% in test [3]; 36.1% in test [4]; 17.6% in test [5]; 14.6% in test [6].
In the case of `O=C1CN(c2cccc(C(F)(F)F)c2)C(=O)CN1/N=C/c1ccc(O)c(O)c1`, the growth inhibition is 3.4% in test [1]; -0.1% in test [2]; -5.3% in test [3]; -2.3% in test [4]; 2.4% in test [5]; 27.6% in test [6].
Regarding `O=C(Cl)c1cc(-c2ccc(Cl)cc2)nc2c(-c3ccccc3)cccc12`, the growth inhibition was -4.05% in test [1]; 9.15% in test [2]; -9.4% in test [3]; -38.5% in test [4]; -0.35% in test [5]; 8.5% in test [6].
With `Nc1ccc(C(=O)CC(N)C(=O)O)cc1O` (stereo not given), the growth inhibition was -9.7% in test [1]; 21.4% in test [2]; -6.9% in test [3]; -17.9% in test [4]; 6.95% in test [5]; 11.3% in test [6].
For `CC(C)(O)/C=C\P(C)(=O)c1ccccc1` (stereo not given), the growth inhibition is -30.9% in test [1]; -21.9% in test [2]; -4.7% in test [3]; 9.85% in test [4]; -32.5% in test [5]; -31.4% in test [6].
For `CC(=O)Nc1ccc(/C=C/C(=O)O)cc1`, the growth inhibition was -38.6% in test [1]; -30.6% in test [2]; -21.7% in test [3]; -6.05% in test [4]; -31.2% in test [5]; -30.8% in test [6].
As to `C[C@H](C(O)CC(=O)C(C)(C)O)[C@H]1CC[C@@]2(C)[C@@H]3CC[C@H]4C(C)(C)[C@@H](OC5OC(COC6OC(CO)C(O)C(O)C6O)C(O)C(O)C5O)CC[C@]4(C)C3=CC[C@]12C` (stereo not given in full), the growth inhibition in test [1] is -12.7%; in test [2] it was -19.3%; in test [3], -20.2%; in test [4], -0.05%; in test [5] it was -23.4%; in test [6], -75.8%.
In the case of `O=C(COc1cccc(C(=O)O)c1)Nc1ccccc1`, the growth inhibition was 3.5% in test [1]; 7.9% in test [2]; 12.4% in test [3]; -1.4% in test [4]; 50.8% in test [5]; 8% in test [6].
Consider `NC(=O)N/N=C/c1ccc2c(c1)OCO2`, for which the growth inhibition in test [1] is 20.1%; in test [2], -7.9%; in test [3] it was 0%; in test [4] it was 8.45%; in test [5], -0.15%; in test [6], 13.8%.
For the compound `COc1ccc2nc(NCCNCCO)cc(NCCNCCO)c2c1`, the growth inhibition is -12.2% in test [1]; -3.25% in test [2]; 1.2% in test [3]; 4.65% in test [4]; -0.75% in test [5]; 11.3% in test [6].
On to `C[C@]12CCC(=O)C=C1CC[C@@H]1[C@@H]2C(=O)C[C@@]2(C)[C@H]1CC[C@]2(O)C(=O)C=O`, for which the growth inhibition in test [1] was -5%; in test [2], -1.4%; in test [3], 13.8%; in test [4] it was 16.9%; in test [5], -10.8%; in test [6], 2.45%.
`N=c1sc(N2CCOCC2)nn1CC(=O)c1ccccc1`: the growth inhibition is 3.25% in test [1]; -20.9% in test [2]; -18.2% in test [3]; 4.35% in test [4]; -17.1% in test [5]; 15.1% in test [6].
Turning to `N#CC(C#N)C1c2ccccc2Oc2ccccc21`, the growth inhibition in test [1] was 7.1%; in test [2] it was -8.55%; in test [3], -4.05%; in test [4] it was -11.6%; in test [5] it was -4.95%; in test [6], -14.3%.
As to `O=S(=O)([O-])c1ccc2c[n+]3ccccc3cc2c1`, the growth inhibition in test [1] was -16.1%; in test [2], 5%; in test [3] it was -0.95%; in test [4], -44.6%; in test [5] it was 6.1%; in test [6] it was -10.3%.
In the case of `CC(=O)CC(C)(C)S(=O)(=O)c1ccc(C)cc1`, the growth inhibition was 4% in test [1]; -5.05% in test [2]; 24.4% in test [3]; -26.4% in test [4]; 11.8% in test [5]; 5.05% in test [6].
As for `COc1ccccc1/C=C(\S)C(=O)O`, the growth inhibition is -18.9% in test [1]; -6.9% in test [2]; -19.3% in test [3]; -43.5% in test [4]; -12.7% in test [5]; 8.45% in test [6].
On to `CC(C)=CC1C(C(=O)SCc2cc3c(cc2Br)OCO3)C1(C)C` (stereo not given), for which the growth inhibition in test [1] was 0.95%; in test [2] it was -6.05%; in test [3], -10.2%; in test [4], 6.25%; in test [5], 5.6%; in test [6], 6.5%.
On to `CCOC(=O)C(C)(C)O`, for which the growth inhibition is 18.8% in test [1]; 14% in test [2]; 1.05% in test [3]; -35.9% in test [4]; 9.05% in test [5]; 19.2% in test [6].
Take `O=C(O)c1cc(-c2ccccc2O)nc2ccccc12`: the growth inhibition is -19.5% in test [1]; -7.1% in test [2]; -5.2% in test [3]; 16.3% in test [4]; -1.35% in test [5]; -1.5% in test [6].
Turning to `CCCCCC(=O)Nc1ccccc1`, the growth inhibition is 4.95% in test [1]; -6.3% in test [2]; 1.7% in test [3]; -29.4% in test [4]; -10.9% in test [5]; -3.25% in test [6].
With `CCOc1ccc(NC(C)=O)c([N+](=O)[O-])c1`, the growth inhibition in test [1] is -7.05%; in test [2] it was -1.25%; in test [3], 21%; in test [4], 9.45%; in test [5], -3.35%; in test [6], 2.55%.
Turning to `O=C(NCCN1CCCC1)Nc1ccccc1Cl`, the growth inhibition is 4.6% in test [1]; 27.2% in test [2]; -0.8% in test [3]; -10.1% in test [4]; 34.1% in test [5]; 0.15% in test [6].
Consider `O=C(O)C(C(=O)O)C(c1cccc([N+](=O)[O-])c1)C(c1ccccc1)[N+](=O)[O-]` (stereo not given), for which the growth inhibition is 52.5% in test [1]; 18.2% in test [2]; 45.5% in test [3]; 12.2% in test [4]; 22.2% in test [5]; 37.7% in test [6].
Consider `O=C1C2C3C=CC(O3)C2C(=O)N1N=C1CCCCC1` (stereo not given), for which the growth inhibition in test [1] was 10.4%; in test [2], 13.2%; in test [3] it was 14.2%; in test [4], 8.65%; in test [5], 12.6%; in test [6] it was 19.4%.
Turning to `COc1cccc(N2C(Cl)C(=O)C2c2c[nH]c3ccccc23)c1` (stereo not given), the growth inhibition in test [1] was -31.4%; in test [2], -37.2%; in test [3] it was -47.6%; in test [4] it was -23.1%; in test [5], -28.9%; in test [6] it was -47%.
On to `O=C1CC(c2ccccc2)OC(c2ccccc2Cl)C1` (stereo not given), for which the growth inhibition was -1.25% in test [1]; -8.35% in test [2]; -39.5% in test [3]; -20.7% in test [4]; -5.85% in test [5]; 9.1% in test [6].
Take `COc1cccc(CCNC(=O)Cc2ccccc2CCO)c1`: the growth inhibition in test [1] is -5.8%; in test [2], -7.8%; in test [3] it was -46.8%; in test [4], 9.35%; in test [5] it was -37.9%; in test [6] it was -53.8%.
Turning to `CC(=O)NC(C)Cc1ccc(C(=O)O)cc1` (stereo not given), the growth inhibition was 13.9% in test [1]; -6.25% in test [2]; -8.5% in test [3]; -36.4% in test [4]; -4.5% in test [5]; 12.6% in test [6].
On to `c1ncn(Sn2cncn2)n1`, for which the growth inhibition in test [1] is -13.2%; in test [2] it was -6.9%; in test [3], -4.25%; in test [4], -23.8%; in test [5], -5.9%; in test [6], -0.85%.
Consider `CCCCCCCCCCCCCCCCCC(=O)O`, for which the growth inhibition in test [1] is -5.2%; in test [2] it was -17.4%; in test [3] it was 0.1%; in test [4], -5.75%; in test [5], -17.1%; in test [6] it was 6.05%.

The values are drawn from PubChem BioAssay (NCI).
